Reference: PubChem BioAssay
Values joined by “and” are separate entries in the source; they are usually repeats but may differ in a detail not shown here. Equal values may be shown once. Active and inactive are the calls of the source.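 How the source made its calls, unless noted: active means compound that reduces growth-factor-driven endothelial tube area in a mixed cell culture, no cutoff stated; inactive means the rest.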

Experiments:
[1] = Wnt pathway potentiators raising nuclear beta-catenin – imaging, WNT3A-conditioned medium, mouse C2C12, NPC library, primary screen (AID 1117326; in the data active means nuclear beta-catenin stimulation mostly above about 4.2%, no sharp cut-off; inactive means mostly below about 10%; further: reference of the scale not given here); conditions: stronger effect = higher value
[2] = stimulators of insulin release from INS-1E, primary screen, cell-based, 5 mM glucose, NPC library (AID 1117329;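 active means compound raises insulin release from rat beta cells at 5 mM glucose, no numeric limit stated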; further: reference of the scale not given here); conditions: rat INS-1E insulin secretion, at 10 µM, stronger effect = higher value
[3] = growth inhibition of GSK3B-pretreated HCT116 cells – cell-based, CellTiter-Glo, 0.2 to 20 µM (AID 1117336;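 active means compounds lowering colon cancer cell viability after pretreatment blocking the GSK3B kinase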); conditions: HCT116 viability after GSK3B inhibitor, at 20 µM, stronger effect = higher value
[4] = inhibition of endothelial tube formation, primary screen, imaging, VEGF stimulated, CD31 staining, tube area, NPC library (AID 1117340); conditions: VEGF-stimulated ADSC/ECFC co-culture, at 10 µM, stronger effect = higher value
[5] = GLP1 release stimulators, primary, NCI-H716, NPC library (AID 1117341;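 active means compound raises GLP1 secretion from the human gut endocrine cells, with no numeric limit stated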; further: reference of the scale not given here); conditions: NCI-H716 cells, at 10 µM, stronger effect = higher value
[6] = HCT116 colon cancer cell growth inhibition, primary screen, CellTiter-Glo luminescence, NPC library (AID 1117342;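 active means compounds that lower survival of HCT116 colon cancer cells in the luminescence readout, no numeric limit stated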); conditions: at 20 µM (top of the series)
[7] = reduced SW480 viability measured with CellTiter-Glo, NPC library, primary (AID 1117343;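 active means compounds that lower viability of the colon cancer cells in the luminescence readout, with no numeric limit stated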); conditions: CellTiter-Glo luminescence; at 20 µM (top of the series)
[8] = NPC library primary testing for decreased DLD-1 cell viability via CellTiter-Glo (AID 1117346;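 active means compounds that lower survival of DLD-1 colon cancer cells in the luminescence readout, no cutoff given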); conditions: DLD-1 viability, CellTiter-Glo luminescence; at 20 µM (top of the series)
[9] = viability loss with induced miR-34 in A549 – imaging, A549 dox-inducible miR-34, nuclei and caspase counts, primary screen (AID 1347080;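 active means compounds whose cell count with miR-34 switched on is under 0.7 times the count with it off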); conditions: A549 miR-34 inducible, Hoechst nuclei count, 48 h
[10] = biological target: NAD(+) hydrolase SARM1 (Homo sapiens) (UniProt Q6SZW1); test: blocking NAD cleavage by SARM1 SAM-TIR – cell lysate, NAD-Glo luminescence (AID 1508614;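 active means compound whose remaining NAD level is above about 45 nM, limit read from the data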); conditions: SAM-TIR HEK293T lysate NADase, at 1 µM, stronger effect = higher value
Chain of NAD(+) hydrolase SARM1 (Homo sapiens) (Q6SZW1 whole entry, looked up): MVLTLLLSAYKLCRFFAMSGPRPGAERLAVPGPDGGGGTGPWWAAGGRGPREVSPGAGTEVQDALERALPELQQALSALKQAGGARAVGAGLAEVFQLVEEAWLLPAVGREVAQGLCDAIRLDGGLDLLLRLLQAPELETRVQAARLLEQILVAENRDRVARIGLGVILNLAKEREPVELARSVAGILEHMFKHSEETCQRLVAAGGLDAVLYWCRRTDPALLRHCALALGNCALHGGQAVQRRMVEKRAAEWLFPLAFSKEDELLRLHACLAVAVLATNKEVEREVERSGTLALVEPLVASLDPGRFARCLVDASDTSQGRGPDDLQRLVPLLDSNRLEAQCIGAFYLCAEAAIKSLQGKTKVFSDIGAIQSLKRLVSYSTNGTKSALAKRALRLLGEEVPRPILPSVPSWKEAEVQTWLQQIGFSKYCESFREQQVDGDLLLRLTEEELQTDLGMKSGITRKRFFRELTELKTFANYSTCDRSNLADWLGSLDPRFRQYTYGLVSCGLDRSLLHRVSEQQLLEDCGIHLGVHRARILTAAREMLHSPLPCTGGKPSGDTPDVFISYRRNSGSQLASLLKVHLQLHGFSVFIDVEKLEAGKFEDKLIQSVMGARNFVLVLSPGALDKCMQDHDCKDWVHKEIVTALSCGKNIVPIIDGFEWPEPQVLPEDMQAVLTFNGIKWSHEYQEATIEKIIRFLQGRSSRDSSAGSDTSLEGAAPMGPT

[11] = compounds altering viability of human ES cells (AID 493140; call rule not given here;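 further: cells exposed to compounds for four days before counting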); conditions: human embryonic stem cell survival screen; stronger effect = higher value
[12] = P. berghei load reduction in hepatocytes – cell-based, HepG2, luciferase luminescence, HepG2 viability, primary screen (AID 624349; in the data active means parasite load remaining mostly below about 12%, no sharp cut-off; inactive means mostly above about 10%;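 further: 100% = mean of DMSO negative control wells on the same plate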); conditions: P. berghei liver stage in HepG2, luciferase luminescence, concentration not given here; parasite load remaining: stronger effect = lower value; viability: measured here: HepG2 viability without parasites
[13] = MELAS cybrid and Rieske KO viability enhancers – cell-based, MELAS cybrids, Rieske KO mouse fibroblasts, CellTiter-Glo, primary screen (AID 1508586;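 active means mean z-score across replicates of 1.96 or higher in either the MELAS or the Rieske mutant cell line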;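 further: z relative to plate mean and SD of compound and empty wells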); conditions: low glucose
[14] = stronger effect = lower value, cell number ratio, induced over uninduced
[15] = measured here: relative caspase fold change +Dox/-Dox
[16] = measured here: total cells with miR-34 induction, stronger effect = lower value
[17] = measured here: total cells without miR-34 induction
[18] = MELAS cybrid survival, CellTiter-Glo 48 h, stronger effect = higher value
[19] = Rieske KO mouse fibroblast survival, CellTiter-Glo 72 h

| SMILES | nuclear beta-catenin stimulation ([1]; at 10 µM) | nuclear beta-catenin stimulation ([1]; stimulation, at 2 µM) [%] | insulin secretion stimulation [2] | viability decrease [3] | tube area decrease [4] | GLP1 secretion stimulation [5] | inhibition of viability [6] | viability decrease (inhibition) [7] | viability decrease (inhibition) [8] | fold change [9, 14] | fold change [9, 15] | cell count [9, 16] | cell count [9, 17] | fold change ([9]; stronger effect = lower value) | remaining NAD [10] | survival [11] | parasite load remaining [12] | viability [12] [%] | z-score [13, 18] | z-score [13, 19] |
| --- | --- | --- | --- | --- | --- | --- | --- | --- | --- | --- | --- | --- | --- | --- | --- | --- | --- | --- | --- | --- |
| COC(=O)[C@@H](N)CCCN/C(N)=N/[N+](=O)[O-] | -0.9% (inactive) | -2.6 | 0.95% (inactive) | 23.3% (inactive) | -8.8% (inactive) | 0.9% (inactive) | 1.7% (inactive) | -10.3% (inactive) | -0.3% (inactive) | 0.947 (inactive) | 0.639 | 5570 | 5890 |  |  |  |  |  |  |  |
| CC(C)(O)C(Cl)(Cl)Cl | -0.2% (inactive) | 0.8 | -2.2% (inactive) | -5.6% (inactive) | 1.4% (inactive) | 1.1% (inactive) | 4.4% (inactive) | 14% (inactive) | 6.7% (inactive) |  | 0.817 | 7820 | 8030 | 0.973 (inactive) | 10 nM (inactive) |  |  |  |  |  |
| O=S(=O)(O)c1cc(O)ccc1O | 0.1% (inactive) | 2.5 | 3.2% (inactive) | -0.4% (inactive) | 3% (inactive) | -3% (inactive) | 2.4% (inactive) | 19.4% (inactive) | 10.6% (inactive) |  | 0.623 and 0.929 | 8960 and 8580 | 9360 and 6370 | 0.958 (inactive) and 1.35 (inactive) |  | 4.5 (inactive) | 113% (inactive) | 69.3 | -0.259 (inactive) and 0.566 (inactive) | -0.197 and 0.515 |
| CN(C)CCc1ccc(O)cc1 | -0.3% (inactive) | 1.5 | -0.4% (inactive) | 1.5% (inactive) | 4.1% (inactive) | 1.1% (inactive) | 4.7% (inactive) | 1.9% (inactive) | -0.4% (inactive) | 0.908 (inactive) | 0.849 | 9070 | 9990 |  |  |  |  |  | -0.277 (inactive) | 0.765 |
| C[C@]12CC[C@@H]3c4ccc(OC(=O)N(CCCl)CCCl)cc4CC[C@H]3[C@@H]1CC[C@@H]2O | -1.2% (inactive) | 0.4 | -0.9% (inactive) | 18.1% (inactive) | 2.8% (inactive) | 2.6% (inactive) | -23.1% (inactive) | 56.7% (active) | 23.4% (inactive) |  |  |  |  |  | 10 nM (inactive) |  |  |  | -1.9 (inactive) | 0.249 |
